The supplement of paper PMC11732987, “Enantioselective OTUD7B fragment discovery through chemoproteomics screening and high-throughput optimisation” (Communications Chemistry, 2025)

Legend:
Test in all cases: log2 ratio of Biotin-Ahx-Ub-VS probe labelling (fragment/DMSO); higher = less target engagement (more negative = stronger competition), active = hit call of the paper (q ≤ 0.05, log2 ratio ≤ -1)
Conditions in all cases: compound concentration: 200 uM; treatment time: 3 h
USP42 = target: T1, USP42 (UniProt Q9H9J4)
T1 sequence (whole entry): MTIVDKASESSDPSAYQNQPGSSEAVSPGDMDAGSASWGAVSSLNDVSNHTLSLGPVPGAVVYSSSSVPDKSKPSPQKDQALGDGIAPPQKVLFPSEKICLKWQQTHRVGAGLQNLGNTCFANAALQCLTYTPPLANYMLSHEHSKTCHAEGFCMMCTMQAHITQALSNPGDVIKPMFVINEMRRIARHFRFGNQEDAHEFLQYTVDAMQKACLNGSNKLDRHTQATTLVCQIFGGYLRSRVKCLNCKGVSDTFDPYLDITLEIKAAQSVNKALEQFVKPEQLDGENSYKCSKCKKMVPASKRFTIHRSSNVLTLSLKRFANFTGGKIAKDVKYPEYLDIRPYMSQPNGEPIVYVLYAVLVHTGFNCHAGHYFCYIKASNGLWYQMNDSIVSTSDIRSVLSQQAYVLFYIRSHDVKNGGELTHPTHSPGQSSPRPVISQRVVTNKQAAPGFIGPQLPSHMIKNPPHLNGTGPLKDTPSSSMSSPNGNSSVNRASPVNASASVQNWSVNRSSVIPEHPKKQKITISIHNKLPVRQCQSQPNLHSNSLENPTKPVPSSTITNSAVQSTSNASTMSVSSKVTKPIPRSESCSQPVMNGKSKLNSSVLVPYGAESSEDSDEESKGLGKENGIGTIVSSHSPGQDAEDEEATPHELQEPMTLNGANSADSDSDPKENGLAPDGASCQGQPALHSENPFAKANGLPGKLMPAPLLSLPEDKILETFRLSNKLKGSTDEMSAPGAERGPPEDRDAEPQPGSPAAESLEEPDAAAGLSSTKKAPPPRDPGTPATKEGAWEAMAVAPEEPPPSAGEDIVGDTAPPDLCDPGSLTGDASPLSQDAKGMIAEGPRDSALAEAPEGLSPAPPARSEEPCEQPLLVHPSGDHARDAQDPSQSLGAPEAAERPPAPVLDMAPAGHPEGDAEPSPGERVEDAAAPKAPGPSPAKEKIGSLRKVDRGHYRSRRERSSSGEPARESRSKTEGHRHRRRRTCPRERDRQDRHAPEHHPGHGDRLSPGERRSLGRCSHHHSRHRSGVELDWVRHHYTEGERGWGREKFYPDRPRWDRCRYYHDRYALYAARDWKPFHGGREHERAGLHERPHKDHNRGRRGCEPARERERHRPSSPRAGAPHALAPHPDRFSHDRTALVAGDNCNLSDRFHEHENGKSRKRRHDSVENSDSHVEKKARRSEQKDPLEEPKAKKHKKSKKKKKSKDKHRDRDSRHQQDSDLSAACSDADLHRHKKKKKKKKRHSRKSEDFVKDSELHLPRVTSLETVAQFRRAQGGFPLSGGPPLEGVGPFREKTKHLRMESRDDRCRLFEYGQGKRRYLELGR
Procedure, shortened: (§1)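 Average log2 ratios of fragment over vehicle were obtained by unpaired t-test from global-median-normalised Spectronaut label-free quantities. Proteins with ≥2 unique peptides were included. HEK293T lysate (495 µg per sample) was treated in triplicate with fragment at 200 µM or vehicle for 3 h, then with Biotin-Ahx-Ub-VS at 0.5 µM final for 1 h, and labelled DUBs were NeutrAvidin-enriched and run by diaPASEF LC-MS/MS.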

USP46 = USP46 (UniProt P62068)
Procedure, shortened: as §1

USP47 = target: T2, USP47 (UniProt Q96K76)
T2 sequence (whole entry): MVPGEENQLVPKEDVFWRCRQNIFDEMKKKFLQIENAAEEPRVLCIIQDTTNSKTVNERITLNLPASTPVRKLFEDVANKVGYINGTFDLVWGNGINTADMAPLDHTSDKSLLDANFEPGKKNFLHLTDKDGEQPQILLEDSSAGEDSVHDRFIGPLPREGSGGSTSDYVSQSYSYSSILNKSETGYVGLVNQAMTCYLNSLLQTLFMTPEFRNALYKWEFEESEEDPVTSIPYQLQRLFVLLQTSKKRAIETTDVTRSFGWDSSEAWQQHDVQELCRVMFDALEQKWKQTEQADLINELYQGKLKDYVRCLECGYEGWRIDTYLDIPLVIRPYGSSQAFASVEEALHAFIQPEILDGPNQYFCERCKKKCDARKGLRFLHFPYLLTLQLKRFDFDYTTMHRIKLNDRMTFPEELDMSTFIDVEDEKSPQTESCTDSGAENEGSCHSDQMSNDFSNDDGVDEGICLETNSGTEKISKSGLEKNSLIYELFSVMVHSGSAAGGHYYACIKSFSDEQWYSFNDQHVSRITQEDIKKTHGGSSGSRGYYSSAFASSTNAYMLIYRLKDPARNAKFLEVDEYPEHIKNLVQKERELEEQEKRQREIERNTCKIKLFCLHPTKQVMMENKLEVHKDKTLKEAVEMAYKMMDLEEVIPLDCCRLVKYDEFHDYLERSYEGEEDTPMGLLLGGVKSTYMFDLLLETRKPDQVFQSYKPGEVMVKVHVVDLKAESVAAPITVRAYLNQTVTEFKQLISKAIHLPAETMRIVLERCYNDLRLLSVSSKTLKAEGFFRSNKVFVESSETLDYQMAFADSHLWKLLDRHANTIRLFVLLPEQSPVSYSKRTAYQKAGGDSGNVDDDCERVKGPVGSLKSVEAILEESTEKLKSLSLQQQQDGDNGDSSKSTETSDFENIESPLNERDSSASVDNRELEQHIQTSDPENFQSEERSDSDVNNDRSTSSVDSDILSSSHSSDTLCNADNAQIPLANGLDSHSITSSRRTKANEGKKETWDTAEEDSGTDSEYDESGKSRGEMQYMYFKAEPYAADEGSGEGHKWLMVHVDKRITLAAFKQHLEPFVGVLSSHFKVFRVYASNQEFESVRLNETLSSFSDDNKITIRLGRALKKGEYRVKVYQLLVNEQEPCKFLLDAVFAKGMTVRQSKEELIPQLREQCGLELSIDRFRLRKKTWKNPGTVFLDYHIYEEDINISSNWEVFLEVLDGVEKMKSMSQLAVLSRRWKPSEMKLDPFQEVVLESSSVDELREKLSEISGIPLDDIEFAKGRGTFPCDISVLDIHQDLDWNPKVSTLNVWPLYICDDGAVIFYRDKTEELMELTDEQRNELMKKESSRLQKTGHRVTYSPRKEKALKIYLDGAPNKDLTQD
Procedure, shortened: as §1

USP48 = target: T3, USP48 (UniProt Q86UV5)
T3 sequence (whole entry): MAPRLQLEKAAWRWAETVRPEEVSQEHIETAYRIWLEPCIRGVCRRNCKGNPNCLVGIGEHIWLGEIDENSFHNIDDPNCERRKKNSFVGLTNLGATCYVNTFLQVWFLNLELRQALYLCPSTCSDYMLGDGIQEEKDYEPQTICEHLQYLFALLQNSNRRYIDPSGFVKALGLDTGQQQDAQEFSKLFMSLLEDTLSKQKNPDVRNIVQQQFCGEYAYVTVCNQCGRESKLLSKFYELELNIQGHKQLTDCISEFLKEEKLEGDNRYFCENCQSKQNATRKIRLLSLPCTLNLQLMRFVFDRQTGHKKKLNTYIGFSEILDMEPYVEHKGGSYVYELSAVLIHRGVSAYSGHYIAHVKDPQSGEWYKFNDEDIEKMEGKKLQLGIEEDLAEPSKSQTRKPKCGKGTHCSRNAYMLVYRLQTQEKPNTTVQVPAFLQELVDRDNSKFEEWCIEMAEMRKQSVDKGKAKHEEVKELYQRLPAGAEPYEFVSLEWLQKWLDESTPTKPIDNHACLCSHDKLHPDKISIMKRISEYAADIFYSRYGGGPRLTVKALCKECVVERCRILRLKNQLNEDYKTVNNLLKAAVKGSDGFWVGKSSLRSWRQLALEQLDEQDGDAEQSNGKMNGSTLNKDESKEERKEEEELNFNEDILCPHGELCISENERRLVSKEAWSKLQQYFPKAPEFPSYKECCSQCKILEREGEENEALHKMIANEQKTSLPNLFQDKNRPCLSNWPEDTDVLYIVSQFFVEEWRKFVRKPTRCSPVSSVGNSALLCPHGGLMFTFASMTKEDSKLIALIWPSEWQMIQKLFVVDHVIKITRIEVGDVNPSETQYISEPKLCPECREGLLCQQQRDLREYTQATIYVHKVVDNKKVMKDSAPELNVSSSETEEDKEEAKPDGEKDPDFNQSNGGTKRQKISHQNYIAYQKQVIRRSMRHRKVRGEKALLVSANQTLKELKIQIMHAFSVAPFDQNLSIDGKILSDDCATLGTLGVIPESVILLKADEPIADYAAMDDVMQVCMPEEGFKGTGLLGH
Procedure, shortened: as §1

USP5 = target: T4, USP5 (UniProt P45974)
T4 sequence (whole entry): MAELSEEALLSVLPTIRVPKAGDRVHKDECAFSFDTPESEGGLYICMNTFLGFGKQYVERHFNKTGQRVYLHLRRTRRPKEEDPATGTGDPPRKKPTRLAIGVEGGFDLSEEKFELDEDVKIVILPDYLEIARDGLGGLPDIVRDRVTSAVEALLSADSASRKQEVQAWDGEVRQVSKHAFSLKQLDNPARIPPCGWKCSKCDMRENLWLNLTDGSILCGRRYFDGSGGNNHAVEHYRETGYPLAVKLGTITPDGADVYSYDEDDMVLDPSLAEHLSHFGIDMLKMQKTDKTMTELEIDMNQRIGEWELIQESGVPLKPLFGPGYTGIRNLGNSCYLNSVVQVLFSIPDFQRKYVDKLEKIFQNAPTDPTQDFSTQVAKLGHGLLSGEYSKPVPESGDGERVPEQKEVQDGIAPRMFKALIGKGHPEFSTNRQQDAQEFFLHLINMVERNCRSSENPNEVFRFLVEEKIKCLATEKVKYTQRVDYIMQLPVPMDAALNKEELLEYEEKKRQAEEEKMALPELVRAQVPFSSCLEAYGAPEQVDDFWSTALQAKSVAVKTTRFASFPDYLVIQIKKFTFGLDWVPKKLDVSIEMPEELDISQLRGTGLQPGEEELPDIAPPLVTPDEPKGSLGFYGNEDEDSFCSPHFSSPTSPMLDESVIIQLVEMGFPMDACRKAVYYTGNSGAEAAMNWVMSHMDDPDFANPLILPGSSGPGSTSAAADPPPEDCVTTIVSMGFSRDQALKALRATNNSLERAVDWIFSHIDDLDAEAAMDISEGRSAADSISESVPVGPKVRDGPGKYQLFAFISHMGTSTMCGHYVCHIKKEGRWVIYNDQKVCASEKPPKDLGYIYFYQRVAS
Procedure, shortened: as §1

USP54 = USP54 (UniProt Q70EL1)
Procedure, shortened: as §1

USP7 = USP7 (UniProt Q93009)
Procedure, shortened: as §1

USP8 = target: T5, USP8 (UniProt P40818)
T5 sequence (whole entry): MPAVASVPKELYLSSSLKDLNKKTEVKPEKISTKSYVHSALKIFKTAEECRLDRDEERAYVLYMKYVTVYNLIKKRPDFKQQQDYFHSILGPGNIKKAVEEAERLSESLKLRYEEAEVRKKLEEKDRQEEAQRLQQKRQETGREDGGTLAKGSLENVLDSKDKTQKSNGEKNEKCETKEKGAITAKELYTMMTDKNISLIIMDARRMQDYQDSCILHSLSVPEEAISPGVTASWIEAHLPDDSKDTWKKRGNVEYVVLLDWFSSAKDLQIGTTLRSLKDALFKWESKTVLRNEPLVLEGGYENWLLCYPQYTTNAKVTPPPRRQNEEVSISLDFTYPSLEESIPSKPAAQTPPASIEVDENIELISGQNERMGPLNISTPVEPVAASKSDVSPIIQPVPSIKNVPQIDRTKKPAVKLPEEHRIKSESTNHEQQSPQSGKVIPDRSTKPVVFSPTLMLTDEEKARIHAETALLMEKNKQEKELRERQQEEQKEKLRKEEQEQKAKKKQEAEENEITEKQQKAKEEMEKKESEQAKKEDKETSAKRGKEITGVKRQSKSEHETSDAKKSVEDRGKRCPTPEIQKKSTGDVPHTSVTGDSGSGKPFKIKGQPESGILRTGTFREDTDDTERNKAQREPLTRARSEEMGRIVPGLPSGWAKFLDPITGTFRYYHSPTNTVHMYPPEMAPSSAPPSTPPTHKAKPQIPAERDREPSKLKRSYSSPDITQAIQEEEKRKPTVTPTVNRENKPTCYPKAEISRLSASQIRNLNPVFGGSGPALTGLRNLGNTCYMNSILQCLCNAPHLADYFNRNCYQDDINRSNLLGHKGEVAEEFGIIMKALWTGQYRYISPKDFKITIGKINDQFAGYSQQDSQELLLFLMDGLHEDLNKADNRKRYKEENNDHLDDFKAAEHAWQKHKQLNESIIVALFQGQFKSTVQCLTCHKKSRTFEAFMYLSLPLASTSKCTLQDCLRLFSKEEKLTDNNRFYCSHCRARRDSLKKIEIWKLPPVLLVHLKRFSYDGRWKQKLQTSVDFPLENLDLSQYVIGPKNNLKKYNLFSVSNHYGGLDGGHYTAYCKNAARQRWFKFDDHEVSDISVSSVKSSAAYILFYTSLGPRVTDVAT
Procedure, shortened: as §1

USP9X = USP9X (UniProt Q93008)
Procedure, shortened: as §1

UniProt O00487 = target: UniProt O00487
Procedure, shortened: as §1

Measured: log2 ratio of Biotin-Ahx-Ub-VS probe labelling

Sequence of UniProt O00487 (O00487 whole entry): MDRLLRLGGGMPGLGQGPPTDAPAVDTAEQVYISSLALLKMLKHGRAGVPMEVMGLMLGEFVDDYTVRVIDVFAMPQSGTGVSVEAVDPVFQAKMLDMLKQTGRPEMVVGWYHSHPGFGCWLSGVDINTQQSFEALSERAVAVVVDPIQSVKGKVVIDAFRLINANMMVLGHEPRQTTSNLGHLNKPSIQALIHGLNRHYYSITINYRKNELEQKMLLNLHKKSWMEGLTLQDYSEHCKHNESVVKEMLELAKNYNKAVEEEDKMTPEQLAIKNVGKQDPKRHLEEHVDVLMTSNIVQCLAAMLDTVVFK
Sequence of USP9X (Q93008 whole entry): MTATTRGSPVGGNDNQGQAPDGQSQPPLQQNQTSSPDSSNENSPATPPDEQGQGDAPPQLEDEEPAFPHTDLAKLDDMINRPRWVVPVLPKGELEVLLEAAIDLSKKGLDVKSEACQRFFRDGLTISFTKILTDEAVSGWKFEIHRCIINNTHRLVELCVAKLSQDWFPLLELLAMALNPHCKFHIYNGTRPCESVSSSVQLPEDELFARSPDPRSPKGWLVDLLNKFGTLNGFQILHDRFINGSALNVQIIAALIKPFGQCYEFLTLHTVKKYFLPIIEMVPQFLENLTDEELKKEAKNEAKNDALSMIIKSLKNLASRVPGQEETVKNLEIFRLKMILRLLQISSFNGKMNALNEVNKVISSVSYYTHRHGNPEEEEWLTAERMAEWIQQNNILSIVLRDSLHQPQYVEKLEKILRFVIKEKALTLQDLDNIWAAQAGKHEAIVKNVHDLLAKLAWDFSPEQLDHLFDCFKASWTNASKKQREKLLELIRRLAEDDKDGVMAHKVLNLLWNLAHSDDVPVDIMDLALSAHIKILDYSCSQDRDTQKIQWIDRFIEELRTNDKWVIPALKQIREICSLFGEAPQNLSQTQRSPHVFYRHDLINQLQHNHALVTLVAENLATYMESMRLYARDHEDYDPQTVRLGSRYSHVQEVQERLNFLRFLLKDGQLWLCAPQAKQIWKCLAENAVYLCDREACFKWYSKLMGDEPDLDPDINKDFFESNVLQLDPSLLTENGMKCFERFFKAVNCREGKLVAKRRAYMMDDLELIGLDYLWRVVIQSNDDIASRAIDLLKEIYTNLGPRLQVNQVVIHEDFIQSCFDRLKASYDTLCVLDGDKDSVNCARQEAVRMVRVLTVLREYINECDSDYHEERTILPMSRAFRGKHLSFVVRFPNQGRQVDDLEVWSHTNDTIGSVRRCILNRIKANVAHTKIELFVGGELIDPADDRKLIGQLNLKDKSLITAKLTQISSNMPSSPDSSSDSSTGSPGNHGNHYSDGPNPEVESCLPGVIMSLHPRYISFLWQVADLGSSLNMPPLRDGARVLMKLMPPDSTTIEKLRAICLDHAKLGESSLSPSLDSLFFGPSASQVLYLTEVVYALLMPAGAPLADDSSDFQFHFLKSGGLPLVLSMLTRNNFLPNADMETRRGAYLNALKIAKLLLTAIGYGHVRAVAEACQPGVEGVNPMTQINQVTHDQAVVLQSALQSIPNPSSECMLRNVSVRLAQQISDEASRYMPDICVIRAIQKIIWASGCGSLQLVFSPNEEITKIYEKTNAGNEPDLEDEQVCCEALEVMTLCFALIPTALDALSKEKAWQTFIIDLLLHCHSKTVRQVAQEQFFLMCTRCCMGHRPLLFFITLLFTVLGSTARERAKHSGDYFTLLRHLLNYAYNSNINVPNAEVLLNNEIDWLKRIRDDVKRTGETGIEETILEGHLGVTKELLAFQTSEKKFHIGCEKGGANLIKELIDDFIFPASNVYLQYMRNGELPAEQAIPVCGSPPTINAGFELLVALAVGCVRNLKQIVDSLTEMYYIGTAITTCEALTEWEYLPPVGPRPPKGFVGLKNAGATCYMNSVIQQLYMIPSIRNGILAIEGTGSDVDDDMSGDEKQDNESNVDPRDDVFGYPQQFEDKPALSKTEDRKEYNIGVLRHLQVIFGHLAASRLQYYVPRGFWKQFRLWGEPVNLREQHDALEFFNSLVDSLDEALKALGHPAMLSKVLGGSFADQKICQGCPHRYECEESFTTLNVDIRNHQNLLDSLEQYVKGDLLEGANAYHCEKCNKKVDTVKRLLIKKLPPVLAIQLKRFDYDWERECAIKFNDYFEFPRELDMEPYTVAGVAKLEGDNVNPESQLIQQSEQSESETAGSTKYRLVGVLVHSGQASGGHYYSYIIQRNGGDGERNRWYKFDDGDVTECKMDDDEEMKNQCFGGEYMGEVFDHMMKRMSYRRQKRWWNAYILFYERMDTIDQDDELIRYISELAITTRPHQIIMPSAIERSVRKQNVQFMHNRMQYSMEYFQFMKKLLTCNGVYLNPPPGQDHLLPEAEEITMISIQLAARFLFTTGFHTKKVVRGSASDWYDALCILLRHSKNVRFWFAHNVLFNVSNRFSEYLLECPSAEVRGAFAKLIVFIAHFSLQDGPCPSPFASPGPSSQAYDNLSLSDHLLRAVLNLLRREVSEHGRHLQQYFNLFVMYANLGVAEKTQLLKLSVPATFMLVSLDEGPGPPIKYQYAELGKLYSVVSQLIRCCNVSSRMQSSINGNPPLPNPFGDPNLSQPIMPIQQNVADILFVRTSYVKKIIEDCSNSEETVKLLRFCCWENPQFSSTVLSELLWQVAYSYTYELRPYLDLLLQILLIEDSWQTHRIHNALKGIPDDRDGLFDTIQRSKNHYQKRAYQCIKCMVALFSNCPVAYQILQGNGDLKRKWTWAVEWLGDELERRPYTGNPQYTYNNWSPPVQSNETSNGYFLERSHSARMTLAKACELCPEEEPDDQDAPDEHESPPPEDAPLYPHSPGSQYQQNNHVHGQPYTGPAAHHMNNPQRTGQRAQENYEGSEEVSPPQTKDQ
Sequence of USP7 (Q93009 whole entry, looked up): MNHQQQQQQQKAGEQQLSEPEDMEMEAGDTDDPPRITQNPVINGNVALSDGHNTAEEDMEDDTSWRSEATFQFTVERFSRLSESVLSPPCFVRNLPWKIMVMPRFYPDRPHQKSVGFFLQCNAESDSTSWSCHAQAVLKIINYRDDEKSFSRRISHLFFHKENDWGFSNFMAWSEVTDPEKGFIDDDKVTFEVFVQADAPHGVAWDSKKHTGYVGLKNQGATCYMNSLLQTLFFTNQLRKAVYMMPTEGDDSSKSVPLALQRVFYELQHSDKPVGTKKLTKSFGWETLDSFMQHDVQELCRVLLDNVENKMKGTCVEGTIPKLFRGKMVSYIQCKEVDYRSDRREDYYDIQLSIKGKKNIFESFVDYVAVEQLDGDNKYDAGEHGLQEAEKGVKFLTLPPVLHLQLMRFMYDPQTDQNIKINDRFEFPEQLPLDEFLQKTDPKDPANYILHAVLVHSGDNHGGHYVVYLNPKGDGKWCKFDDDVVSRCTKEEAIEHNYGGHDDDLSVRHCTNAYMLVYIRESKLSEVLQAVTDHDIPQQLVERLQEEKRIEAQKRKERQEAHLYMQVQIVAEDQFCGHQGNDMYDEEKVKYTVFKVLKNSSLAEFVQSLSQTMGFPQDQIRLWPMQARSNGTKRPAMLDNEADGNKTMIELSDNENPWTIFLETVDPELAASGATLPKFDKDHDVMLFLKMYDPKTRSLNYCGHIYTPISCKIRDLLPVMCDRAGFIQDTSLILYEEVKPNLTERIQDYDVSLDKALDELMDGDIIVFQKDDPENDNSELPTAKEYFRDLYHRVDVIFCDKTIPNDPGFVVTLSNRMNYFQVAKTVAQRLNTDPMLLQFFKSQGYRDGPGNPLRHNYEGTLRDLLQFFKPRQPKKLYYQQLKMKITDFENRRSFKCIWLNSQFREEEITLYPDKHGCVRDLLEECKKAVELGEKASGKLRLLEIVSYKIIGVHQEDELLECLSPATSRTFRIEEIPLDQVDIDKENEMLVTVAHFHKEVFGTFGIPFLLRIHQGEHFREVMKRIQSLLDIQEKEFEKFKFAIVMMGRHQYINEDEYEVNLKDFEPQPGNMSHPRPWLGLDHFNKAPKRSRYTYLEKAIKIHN
Sequence of USP46 (P62068 whole entry): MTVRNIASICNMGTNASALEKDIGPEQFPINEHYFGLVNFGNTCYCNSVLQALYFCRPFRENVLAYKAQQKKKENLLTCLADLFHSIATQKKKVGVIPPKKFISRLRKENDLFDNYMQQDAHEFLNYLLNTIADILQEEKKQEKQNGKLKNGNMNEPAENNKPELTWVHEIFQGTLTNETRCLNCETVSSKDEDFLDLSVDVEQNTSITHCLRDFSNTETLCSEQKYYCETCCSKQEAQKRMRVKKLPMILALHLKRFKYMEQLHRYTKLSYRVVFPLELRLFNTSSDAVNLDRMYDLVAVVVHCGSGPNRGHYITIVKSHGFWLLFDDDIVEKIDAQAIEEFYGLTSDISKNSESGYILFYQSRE

Cc1nnc(C(NC(=O)CCl)c2ccccc2)n1C (stereo not given)
inactive: USP42 0.478 | USP46 0.418 | USP47 0.26 | USP48 0.313 | USP5 0.627 | USP54 0.407 | USP7 0.438 | USP8 0.467 | USP9X 0.432 | UniProt O00487 0.442
